EWS-Fli inh: EWS/Fli transcriptional activity inhibition; A673 NR0B1-luciferase reporter, viability-normalised; inhibition, % at 12.6 µM; 0.67% of 350,000 active;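 active = mean inhibition of at least 50% after viability correction, with every replicate also passing that limit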;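 also: firefly luciferase signal divided by Alamar Blue viability fluorescence both relative to DMSO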
F508del corr: correctors of CFTR F508del function in bronchial epithelial cells | 0.36% of 350,000 active | CFBE cells, YFP halide quenching; stimulated with forskolin plus potentiator P3; % fluorescence drop versus neutral controls | activity (quench increase), % at 7.58 µM;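 active = mean added fluorescence quench of at least 8% versus neutral control, with both replicates also reaching 8%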;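 also: cells transiently co-express mutant CFTR-F508del with the halide-sensitive YFP; corrector assay measuring rescue of mutant channel to the surface after 24 h compound exposure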
PGC1a acetyl inh: lowers PGC1a acetylation signal in U2OS cells | AlphaScreen anti-acetyl-lysine; with virally co-expressed GCN5 acetyltransferase | inhibition, % at 15.6 µM | 0.17% of 350,000 active | AID 651687;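 active = every replicate shows inhibition of at least 40%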;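 also: 0% = neutral control wells and 100% = positive control wells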
GSIS activator: GLuc luminescence reporter in INS-1E cells, primary screen for activators of glucose-dependent secretion of insulin; INS-1E GLuc reporter insulin secretion, 2-3 h; activation, % at 16.6 µM; 0.61% of 370,000 active; AID 743287;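 active = lowest replicate activation of at least 40%, so every replicate reaches that level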;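 also: 0% = median of neutral control wells and 100% = median of IBMX positive control wells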
HIV Env fusion: inhibitors of HIV Env-mediated cell fusion; HeLa-JRFL Env/CEM21 cell fusion, luciferase; inhibition, % at 12.3 µM; 1.1% of 360,000 active; AID 651610;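 active = mean replicate inhibition score of at least 50 and every replicate individually at or above 50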;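 also: 0% = plate neutral controls and 100% = maraviroc near 300 nM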
PAX8 reporter: PAX8 transcriptional activity inhibition | inhibition, % at 12.6 µM | 1.2% of 360,000 active | AID 652154 | RMG-I TPO-luciferase reporter, SteadyGlo, 24 h;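 active = mean replicate inhibition at least 60% with every replicate also reaching 60%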;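 also: luciferase light reporting Pax8 driven TPO promoter activity; plate controls were median of neutral control wells for no effect and mitoxantrone controls for full effect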
* hit, by the source's call; i = inactive; u = inconclusive; x = not tested or not shown; [ ] = remark or other dose. This is a sample that favours compounds with a hit; in the whole collection about 2.7% have one here.

SMILES | EWS-Fli inh | F508del corr | PGC1a acetyl inh | GSIS activator | HIV Env fusion | PAX8 reporter
CCCNC(=O)N[C@@H]1CC[C@@H](CC(=O)NC2CCC2)O[C@@H]1CO | 2 | -5 | 0 | 8 | 3[16.7 µM] | -5
CCOC(=O)c1c(SCCN2CCCC2)n(-c2ccccc2)c(=S)n(-c2ccccc2)c1=O | 61* | 1 | x | -29 | -282 | 59
CN1CCN(CCCNC(=O)c2ccc(/C=C3/Sc4ccccc4N(Cc4cccc(Cl)c4)C3=O)cc2)CC1 | 45 | -9 | -3 | 129* | 11 | -12
COc1ccc(Cn2c(SCc3cc(C)ccc3C)nc3cc(OC)c(OC)cc3c2=N)cc1 | x | x | x | x | 11 | x
Fc1ccc(-[n+]2nc(Nc3ccccc3)sc2-c2c3ccccc3cc3ccccc23)cc1 | 31 | 0 | x | -38 | 23 | 86*
C=CCn1c(SCC#N)nc2sc(CC)cc2c1=O | 11 | -1 | -10 | 89* | 13 | -15
C=CCOc1ccc(/C=C/C(=O)OCC(=O)NC2CCCCCCC2)cc1 | -3 | 3 | x | 6 | 60* | -11
CCCN(C)C[C@H]1OCCCC[C@@H](C)Oc2ccc(NS(=O)(=O)c3ccccc3)cc2C(=O)N([C@@H](C)CO)C[C@H]1C | -2 | -3 | -10 | -3 | -7[16.7 µM] | 28
COc1ccccc1CCNC(=O)CCSc1nc(-c2ccco2)cc(C(F)(F)F)n1 | x | x | -1 | x | x | x
COc1ccc(S(=O)(=O)N(C)C[C@@H]2Oc3ccc(NC(=O)Nc4cccc5ccccc45)cc3CC(=O)N([C@@H](C)CO)C[C@@H]2C)cc1 | 5 | -2 | 4 | 8 | -6[16.7 µM] | x
CCCCNC(=O)C1c2ccccc2OCC(=O)N1CCCN1CCOCC1 (stereo not given) | -5 | -2 | x | 6 | -65 | -12
NC(=S)NN=Cc1cc(-c2cccc(N)c2)ccn1 | 6 | 1 | 3 | x | x | 94*
C=CCC[C@@H](Cc1ccc(F)cc1)C(=O)OC[C@@H](Cc1c[nH]c2ccccc12)NC(=O)[C@@H](CC=C)CC(=O)N(CCO)Cc1ccccc1 | 5 | -4 | 1 | -8 | x | 67*
COC(=O)C1=C(C)N(Cc2ccc(C(F)(F)F)cc2)C(=NCc2ccc(C(F)(F)F)cc2)NC1c1cccc(C(F)(F)F)c1 (stereo not given) | 49 | 6 | x | x | 9 | 35
O=C(CS(=O)(=O)c1cn(CC(=O)N2CCCC2)c2ccccc12)Nc1ccccc1 | -10 | 2 | 2 | 29 | x | x
C=CCn1c(SCc2csc(-c3ccc(Cl)cc3)n2)nnc1-c1ccccc1OC | 6 | x | x | -50 | 56* | 2
Cc1cccc2sc(NNC(=O)c3ccc(S(=O)(=O)N4CCCC(C)C4)cc3)nc12 (stereo not given) | 17 | 4 | 5 | -7 | x | x
CC1(C)CC[C@]2(C(=O)n3ccnc3)CC[C@]3(C)[C@H](C(=O)C=C4[C@@]5(C)C=C(C#N)C(=O)C(C)(C)[C@@H]5CC[C@]43C)[C@@H]2C1 | 76* | -31 | x | -26 | 109* | 39
CN1C(=CC=C2C=C(I)C(=O)C(I)=C2)C(C)(C)c2ccccc21 | 14 | 9.6* | 3 | -36 | -9 | 23
CO[C@@H]1CN(C)C(=O)c2ccc(NC(C)=O)cc2OC[C@H](C)N(C(=O)c2ccccc2)C[C@@H]1C | x | x | x | 24 | x | x
CNc1nc(NN)nc(Nc2ccccc2)n1 | 10 | 1 | 2 | -2 | 5 | 3
CC(C)C(=O)Nc1ccc2c(c1)C(=O)N(C)[C@H]1CC[C@@H](CC(=O)Nc3ccccc3)O[C@H]1CO2 | -2 | 4 | 1 | -8 | 4[16.7 µM] | 27
CCCNC(=O)N1[C@@H](C#N)[C@H](c2ccccc2)[C@@H]1CO | -2 | -1 | 15 | 17 | -4[16.7 µM] | -8
Cc1cccc(-c2ccc([C@H]3[C@H](CO)N4C(=O)CN(C(=O)c5ccccc5)C[C@@H]34)cc2)c1 | 3 | -2 | 1 | -9 | x | -2
COc1ccc(NC(=O)N(C)C[C@@H]2OCCCC[C@@H](C)Oc3ccc(NC(=O)c4ccncc4)cc3C(=O)N([C@H](C)CO)C[C@H]2C)cc1 | 5 | 0 | 0 | 8 | -7[16.7 µM] | -5
SMILES | EWS-Fli inh | F508del corr | PGC1a acetyl inh | GSIS activator | HIV Env fusion | PAX8 reporter
C[C@@H]1CN([C@@H](C)CO)C(=O)c2cc(NS(=O)(=O)c3ccc(Cl)cc3)ccc2O[C@@H](C)CCCCO[C@@H]1CN(C)Cc1ccc2c(c1)OCO2 | 13 | 2 | -2 | -22 | -193[16.7 µM] | 71*
CN(C)c1ccc2c(c1)[C@@H]1C[C@@H](CC(=O)NCc3ccc(-c4ccccc4)cc3)O[C@@H](CO)[C@@H]1O2 | 55* | 7 | 3 | -20 | x | 16
CC1=NC(C#N)=C(C#N)NC(C)(C)C1 | 18 | 1 | 0 | -4 | -1 | -8
Cc1cc(NC(=O)CCS(=O)(=O)c2nc(-c3ccccc3)cc(C(F)(F)F)n2)no1 | x | x | 90* | x | x | x
C=CCn1c(SCC(=O)N(CC)C2CCS(=O)(=O)C2)nc2ccccc2c1=O (stereo not given) | -5 | -1 | -3 | 1 | -8 | 10
O=C(N/N=C/c1ccccc1OC(F)F)c1cc(-c2ccncc2)nc2ccccc12 | 19 | 9.5* | 9 | 10 | -52 | 42
CCc1cc(-c2n[nH]c(C)c2-c2nc3ccccc3n2C)c(O)cc1O | -18 | -1 | 12 | 5 | 10 | 120*
C[C@@H]1CN([C@@H](C)CO)C(=O)Cc2cc(NC(=O)CCCCCC(=O)Nc3ccccc3N)ccc2O[C@H]1CN(C)C(=O)Nc1ccc2c(c1)OCO2 | 1 | 2 | 0 | 3 | x | -28
O=C(Nc1ccc(Cl)cc1)Nc1nnc(CSCc2ccc(Cl)cc2)s1 | 22 | x | -1 | 1 | 71* | 24
C[C@H](CO)N1C[C@H](C)[C@H](CN(C)C(=O)Nc2ccc(C(F)(F)F)cc2)Oc2ccc(NC(=O)Cc3cn(C)c4ccccc34)cc2C1=O | -7 | 2 | 9 | -5 | 20[16.7 µM] | x
O=C(Nc1cccc2[nH]ncc12)c1ccc(F)cc1 | x | x | u | x | 74* | -101
COc1cccc(-c2ccc3c(c2)[C@H]2[C@H](CCN2C(=O)NC2CCCCC2)[C@H](CO)N3C)c1 | 8 | 1 | -9 | -26 | 42[16.7 µM] | 66*
Cc1noc(C)c1S(=O)(=O)Nc1ccc2c(c1)C(=O)N([C@@H](C)CO)C[C@@H](C)[C@@H](CN(C)S(=O)(=O)c1ccc(Cl)cc1)OCCCC[C@H](C)O2 | -2 | 7 | x | -4 | -40[16.7 µM] | 50
Cc1cccc(N(C(=O)Cc2cccs2)C(C(=O)NC2CCCC2)c2ccncc2)c1 (stereo not given) | 12 | 1 | 3 | 4 | 21 | 14
O=C(Nc1ccc(Cl)cc1)N1C[C@@H]2[C@H](c3ccccc31)[C@H](CO)N2C(=O)c1ccccn1 | -16 | 0 | 2 | -15 | x | 16
CC(=O)N(C)C[C@@H]1Oc2cc(C#Cc3ccc(F)cc3)ccc2S(=O)(=O)N([C@H](C)CO)C[C@@H]1C | 2 | 8.0* | -2 | -16 | x | -2
O=C(Nc1cc(F)ccc1F)N1CCCCN2[C@H](CO)[C@H](c3ccc(-c4cncnc4)cc3)[C@H]2C1 | x | 0 | 5 | 16 | x | 1
CSc1ncccc1C(=O)NCCc1ccccc1F | -15 | -1 | -6 | 73* | 3 | -16
CO[C@H]1CN(C)C(=O)c2cc(NC(C)=O)ccc2OC[C@@H](C)N(Cc2ccc(F)cc2)C[C@@H]1C | 3 | 1 | -7 | -17 | x | x

Compound activity from PubChem.
